A selection: hits, their analogues and other compounds. The true share with any hit is near 0.44%.
VLA-4 inh – inhibition in a human VLA-4 binding assay; VLA-4 expressing cells, ligand binding flow cytometry; hit rate 0.2% among 330,000; P13612; inhibition, % (about 7 µM as worked out from the volumes in the protocol); AID 2557; in the data active = inhibition above about 50%
PolyA inh – yeast polyadenylation inhibition; S. cerevisiae SKY197-pL101 polyadenylation reporter, beta-gal luminescence; efflux-impaired pdr1/pdr3 knockout yeast; score 100 = 6 SD above DMSO; activity score, % at 12 µM; hit rate 0.02% among 300,000; AID 1875;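 active = lowest replicate activity score at least 50, where 100 means six control SD above control mean; inconclusive = lowest score under 50 but half or more replicates reach 50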;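 also: yeast exposed to compound for 9 h at 30 °C; higher score means more reporter readthrough which indicates perturbed polyadenylation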
JMJD2C inh – inhibitors of human GASC-1 (JMJD2C) demethylase | Q9H3R0 | GST-JMJD2C(1-420) H3K9me3 demethylation, DELFIA europium | inhibition, % at 2.35 µM | hit rate 0.069% among 330,000 | AID 2099;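 active = more than half of a compound's replicate wells show inhibition beyond 50%, single wells judged on their own value; inconclusive = some, but no more than half, of replicates pass 50% inhibition; inactive = no replicate passes 50% inhibition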;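 also: signal counts dimethyl H3K9 product captured on neutravidin plate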
Target sequence (Q9H3R0 1-420 limits assumed): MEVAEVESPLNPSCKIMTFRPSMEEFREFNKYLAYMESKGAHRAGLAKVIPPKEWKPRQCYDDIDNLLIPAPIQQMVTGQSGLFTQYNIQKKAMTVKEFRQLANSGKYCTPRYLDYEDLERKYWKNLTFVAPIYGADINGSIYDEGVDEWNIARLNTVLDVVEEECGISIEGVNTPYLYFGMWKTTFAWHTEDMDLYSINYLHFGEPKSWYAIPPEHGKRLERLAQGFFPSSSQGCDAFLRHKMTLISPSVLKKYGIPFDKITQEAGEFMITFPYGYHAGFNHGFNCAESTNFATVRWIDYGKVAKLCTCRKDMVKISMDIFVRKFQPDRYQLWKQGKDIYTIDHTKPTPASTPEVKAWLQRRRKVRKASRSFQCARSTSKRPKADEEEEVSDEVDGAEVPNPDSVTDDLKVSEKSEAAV
ABCB6 inh 2 – inhibitors of human ABC transporter ABCB6; Q9NP58; K562-ABCB6 porphyrin accumulation, flow cytometry, 1 h; hits give low values; fluorescence ratio to DMSO, % at 10 µM; hit rate 0.19% among 360,000;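 active = fluorescence ratio to DMSO below 75%, the collection mean minus 3 SD; inconclusive = too few cells collected in the well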;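 also: signal is porphyrin accumulated inside mitochondria; lower ratio means ABCB6 inhibition with less porphyrin fluorescence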
VLA-4 mod pick – human VLA-4 allosteric modulation in cherry picked compounds; inhibition, % at 6.7 µM; hit rate 2% among 1,300; U937 cells, HUTS-21 LIBS mAb binding, flow cytometry; LDV ligand present at threefold Kd; shares compounds with VLA-4 inh; AID 2813; in the data active = inhibition above about 40%
Large screens that a line does not name were inactive (follow-up assays come after a bar, where shown); ! = a repeat was not active.

COc1cc(CCCN2C(=O)C(=O)NC[C@H]2Cc2cccc3ccccc23)cc(OC)c1OC	none
CN(C(=O)c1cccc(NC(=O)Cc2ccc(NC(=O)C3CCN(C(=O)c4ccccc4)CC3)cc2)c1)C1CCC1	none (no result: VLA-4 inh, PolyA inh, JMJD2C inh)
O=C1Cc2cc(S(=O)(=O)NCc3ccc(F)cc3)ccc2N1	none (no result: PolyA inh) | VLA-4 mod pick inactive
COC(=O)c1cn(NC(=O)c2cccc(F)c2)c(=O)c2ccccc12	none
COc1cc(OC)cc(C(=O)NNC(=S)NCc2ccco2)c1	VLA-4 inh 53 | VLA-4 mod pick inactive
CCn1c2ccccc2c2cc(NC(=O)c3cc(OC)cc(OC)c3)ccc21	none | VLA-4 mod pick inactive
CC(O)[C@H]1CNC(=O)C(=O)N1CC1CCCCC1 (stereo partly drawn)	PolyA inh inconclusive
O=C(Nc1ccsc1C(=O)O)c1cccc(C(F)(F)F)c1	none | VLA-4 mod pick inactive
Cc1ccc2oc(=O)c3cnn(CC(=O)NCCN(C)C)c3c2c1	none
Cc1nnc(N/N=C/c2ccc(-c3ccccc3F)o2)n1N	none
Nc1nc(=S)c2[nH]cnc2[nH]1	VLA-4 inh 57.1 (no result: PolyA inh, JMJD2C inh) | VLA-4 mod pick inactive
CC(=O)Nc1ccc(S(=O)(=O)NCc2ccc3[nH]c(C)cc3c2)cc1	none
Cc1ccc(S(=O)(=O)NCC(=O)N(CC(=O)NCC2CCCO2)Cc2ccc(Cl)cc2)cc1 (stereo not drawn)	none
Cc1ccc(C2(C)NC(=O)N(CCOc3ccccc3)C2=O)cc1 (stereo not drawn)	none
CCC(CC)NC(=O)Nc1ccc(F)c(Cl)c1	VLA-4 inh 64.1 | VLA-4 mod pick inactive
Cc1ccc(CNC(=O)CCCc2cn(C)c3ccccc23)cc1	none | VLA-4 mod pick inactive
Cc1cccc(N2CCN(C(=O)c3ccc4nc(N5CCCCC5)sc4c3)CC2)c1C	none
CCOC(=O)C1CCCN(C2CC(=O)N(c3ccc(C)c(C)c3)C2=O)C1 (stereo not drawn)	none | VLA-4 mod pick inactive
Cc1ccc(NC(=O)CC2SCCNC2=O)cc1[N+](=O)[O-] (stereo not drawn)	none
COc1cccc(NC(=O)C2(C)CCN2Cc2ccc(OC(C)C)cc2)c1 (stereo not drawn)	none (no result: VLA-4 inh, PolyA inh, JMJD2C inh)
Cn1nc(C(F)(F)F)c(C(=O)Nc2ccc(F)cc2F)c1Oc1cccc(Cl)c1	none
O=C(c1ccc2nc(N3CCCCC3)sc2c1)N1CCN(c2ccccn2)CC1	none | VLA-4 mod pick inactive
CCC(COC(=O)Nc1cccc(C)c1)NC(=O)OCC(C)C (stereo not drawn)	VLA-4 inh 94.5 | VLA-4 mod pick inactive
O=C(NCCc1ccccc1)c1ccc2nc(N3CCOCC3)sc2c1	none | VLA-4 mod pick inactive
CC(C)(C)c1nnc2sc(SCC(=O)c3cccs3)nn2c1=O	none
O=C(CCc1nc2ccccc2s1)OCC(=O)c1ccccc1	none | VLA-4 mod pick inactive
NC(=O)c1ccccc1NC(=O)c1cc(S(=O)(=O)N2CCCCC2)ccc1N1CCOCC1	none (no result: PolyA inh) | VLA-4 mod pick inactive
CCCn1c(SCC(=O)NC)nc2sc3c(c2c1=O)CCC3	VLA-4 inh 57.2 | VLA-4 mod pick inactive
CN(CC(=O)NCc1ccc(F)cc1)Cc1ccc(Br)cc1	none
O=C(c1ccc2nc(N3CCOCC3)sc2c1)N1CCC(Cc2ccccc2)CC1	none
O=C1NC(=O)/C(=C/c2cccc(O)c2)N1	none | VLA-4 mod pick inactive
C=CCc1c(O)c(CC)cc2c(C)cc(=O)oc12	none
CCN(CC)C(=O)Oc1ccc(Cl)c2ccccc12	none
O=C(Nc1ccccc1)c1cc(S(=O)(=O)N2CCCCC2)ccc1N1CCOCC1	none (no result: PolyA inh, JMJD2C inh) | VLA-4 mod pick inactive
CCOc1ccc(N(Cc2ccc(OC)c(OC)c2)C(=O)c2ccco2)cc1	VLA-4 inh 67.8 | VLA-4 mod pick inactive
CCn1cc(C(=O)N[C@@H](CCSC)C(=O)NCCCO)c(=O)c2cc3c(cc21)OCO3	none | VLA-4 mod pick inactive
COc1ccc(C(=O)NC(C)c2nnc(SCC(=O)Nc3nc4ccccc4s3)n2C)cc1 (stereo not drawn)	PolyA inh inconclusive | VLA-4 mod pick inactive
c1ccc(C(Cc2nc(-c3cccnc3)no2)c2ccccc2)cc1	VLA-4 inh 92 | VLA-4 mod pick inactive
COc1ccc(CNC(=O)c2cc(-c3ccccc3O)n[nH]2)cc1	none
COc1ccc(C(=O)NC(C)c2nnc(SCC(=O)Nc3nc(C)cs3)n2C)cc1 (stereo not drawn)	none | VLA-4 mod pick inactive
Cc1noc(C)c1COc1ccc(C(=O)NCCc2ccc(F)cc2)cc1	VLA-4 inh 50.3 (no result: PolyA inh) | VLA-4 mod pick inactive
CCC(C(=O)OC)n1cnc2c(nnn2-c2cccc(OC)c2)c1=O (stereo not drawn)	none | VLA-4 mod pick inactive
COc1cc(OC)cc(C(=O)NC(C(=O)N2CCc3ccccc3C2)C(C)C)c1 (stereo not drawn)	VLA-4 inh 50 | VLA-4 mod pick inactive
OC1C(O)C(O)C(O)C(O)C1O (stereo not drawn)	VLA-4 inh 51! | VLA-4 mod pick inactive
CCC(Cc1ccccc1)NC(=O)c1ccc2nc(N3CCOCC3)sc2c1 (stereo not drawn)	none | VLA-4 mod pick inactive
COc1ccc(F)c(CN(C)CC2CCCN(CCc3ccc(F)cc3)C2)c1 (stereo not drawn)	none
Cc1cccc(S(=O)(=O)NC(=O)C2(C)CCN2C(=O)CCc2ccccc2)c1 (stereo not drawn)	none (no result: VLA-4 inh, PolyA inh, JMJD2C inh)
N#CCCN(C(=O)COC(=O)CCc1nc2ccccc2c(=O)[nH]1)c1ccccc1F	VLA-4 inh 51.3 (no result: PolyA inh) | VLA-4 mod pick inactive
COCCN1C=C2C(=O)C(C)(OC(=O)c3cccs3)C(=O)C=C2C=C1CCCC(=O)OC (stereo not drawn)	VLA-4 inh 50 | VLA-4 mod pick inactive
CCOc1cccc2cc(C(=O)N3CCc4ccccc43)c(=O)oc12	none
CC1CC(C)CN(C(=O)c2ccc(C#N)cc2)C1 (stereo not drawn)	VLA-4 inh 60 | VLA-4 mod pick inactive
O=C(NC1CCN(C(=O)Nc2cccc(Cl)c2)CC1)C1CCCCC1	none
CC12CCC(=O)N1C(C(=O)NCc1ccccc1Cl)CS2 (stereo not drawn)	none
O=S(=O)(Nc1ncccn1)c1cc(Cl)ccc1Cl	PolyA inh inconclusive | VLA-4 mod pick inactive
CCOc1ccc(S(=O)(=O)Nc2ccccc2C(=O)N(C)C2CCN(C)CC2)cc1	VLA-4 inh 50 (no result: PolyA inh) | VLA-4 mod pick inactive
CCC(C)[C@H]1CNC(=O)C(=O)N1CCCc1cc(OC)c(OC)c(OC)c1 (stereo partly drawn)	PolyA inh inconclusive | VLA-4 mod pick inactive
CCOC(=O)C1CCCN(C2CC(=O)N(c3cccc(C(F)(F)F)c3)C2=O)C1 (stereo not drawn)	none | VLA-4 mod pick inactive
COc1cc(NC(=O)N2CCNC2=O)cc(C(=O)Nc2cccc(C(F)(F)F)c2)c1	none | VLA-4 mod pick inactive
Cc1ccc(NC(=O)c2cc(N3C(=O)CCC3=O)ccc2N2CCOCC2)cc1	none
O=C(OCc1ccc2c(c1)OCO2)c1ccc(S(=O)(=O)N2CCCC2)cc1	none
COc1cc(C)nc(-n2nc(C)cc2OC)n1	none | VLA-4 mod pick inactive
Cc1ccc(C)c(N2CCN(C(=O)c3ccc4nc(N5CCOCC5)sc4c3)CC2)c1	none | VLA-4 mod pick inactive
COC(=O)c1c(C)[nH]c(C(=O)C(C)OC(=O)c2ccco2)c1C (stereo not drawn)	none (no result: PolyA inh, JMJD2C inh) | VLA-4 mod pick inactive
CCOc1ccccc1CNC(=O)c1ccc2nc(N3CCOCC3)sc2c1	none | VLA-4 mod pick inactive
COc1ccc(-n2nc(C(=O)NCC(=O)NCC3CCCO3)c3ccccc3c2=O)cc1 (stereo not drawn)	none
Nc1nc(=S)c2[nH]c(=S)[nH]c2[nH]1	none (no result: VLA-4 inh, PolyA inh, JMJD2C inh)
O=C(O)c1ccccc1NC(=O)C(c1ccccc1)c1ccccc1	none | VLA-4 mod pick inactive

Bioassay records deposited in PubChem BioAssay by several laboratories.
